Screening results as filed in PubChem.
An excerpt weighted towards active compounds, which were near 3.2% of everything screened.
CRFR2-BP ag = CRF-BP/CRF-R2 complex agonism; HEK293 CRF-R2/CRF-BP, calcium dye fluorescence (FLIPR); percent of saturating CRF peptide response; activation, % at 13.2 µM; 0.46% of 350,000 active; AID 588473;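 active means activation of at least 50%, plus an integration ratio under a set limit after plate pattern correction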
aDG glyco act = increases alpha dystroglycan glycosylation; Pro5-aDG cells, alpha-DG glycosylation AlphaScreen (IIH6); 0% Pro5, 100% B10-LARGE cell signal; activation, % at 10 µM; 0.22% of 360,000 active; AID 624168;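 active means activation of at least 8% versus controls, or a plate z-score of at least 8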;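 further: Pro5 are CHO cells carrying HIG-tagged alpha-DG that lacks glycosylation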
H9c2 protect = protects H9c2 cardiomyocytes from peroxide injury. 0.63% of 360,000 active. H2O2 injury protection, ATPLite, 2 h. protection from H2O2 cell death, % at 20 µM;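 active means compounds giving at least 50% protection of heart cells from peroxide-induced death in the single-dose screen, raw or plate-pattern-corrected value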
FAS-TE inh = FAS thioesterase (human) inhibition; recombinant FAS-TE, OMFH fluorogenic substrate, fluorescence endpoint; 0.67% of 360,000 active; inhibition, % at 15 µM; P49327;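 active means compounds whose normalised, plate-corrected inhibition of enzyme fluorescence in the single-dose primary screen is 50% or more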
CRFR2-BP antag = antagonists of CRF-binding protein/CRF-R2 receptor complex; 0.59% of 350,000 active; HEK293 CRF-R2/CRF-BP, CRF-induced calcium fluorescence; inhibition, % at 11.8 µM;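 active means inhibition of the ligand-induced calcium signal above about 50% at the single tested concentration, limit read from the data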
PfG6PD inh = PfG6PD (Plasmodium falciparum) enzyme inhibition; AID 504690; inhibition, % at 20 µM; PfGluPho enzyme, NADPH resazurin-diaphorase fluorescence; 0.78% of 350,000 active;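 active means inhibition reaching at least a set limit at 20 µM in the primary screen, cut at about 59% in these data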
FAS-TE conf = FAS thioesterase (human) inhibition, confirmation | shares compounds with FAS-TE inh | recombinant FAS-TE, OMFH fluorogenic substrate, fluorescence | inhibition, % at 15 µM | 45% of 2,300 active;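 active means compounds inhibiting the enzyme by at least 50% at 15 µM in any one of the replicates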
Of the large screens only hits and unclear results are named; the others gave an inactive call (follow-up assays come after a bar, where shown).

COc1cccc2sc(NN)nc12	none
Cc1ccc(S(=O)(=O)Oc2ccc(/C=C3/N=C(c4ccccc4)OC3=O)cc2)cc1	FAS-TE inh 54 | FAS-TE conf inactive
c1c[nH]c(CN2CCN(Cc3ncc[nH]3)CC2)n1	none
COc1ccc(C(C)=NNc2ccc([N+](=O)[O-])cc2S(=O)(=O)Nc2ccccc2C(=O)O)c(OC)c1	FAS-TE inh 71.4, CRFR2-BP antag 65.7 | FAS-TE conf 67.8
Cc1cccc(C(=O)Nc2ccc(O)cc2)c1	none
CCS(=O)(=O)c1ccc2oc(Nc3ccc(OC)cc3)nc2c1	none
CCCn1c(CN2CCN(C(=O)c3ccco3)CC2)nc2cc(S(=O)(=O)N(C)C)ccc21	none
Cc1[nH]c2ccccc2c1C(=O)CSc1ccc(Cl)cc1	none
CN(CCc1ccccc1)C(=O)c1ccc(NC(=O)Cc2ccc(NC(=O)C3CCCN(S(=O)(=O)c4cccc([N+](=O)[O-])c4)C3)cc2)cc1 (stereo unspecified)	FAS-TE inh 72 | FAS-TE conf inactive
CN(CC(=O)Nc1ccc(F)cc1)C(=O)COC(=O)c1cc([N+](=O)[O-])ccc1N1CCOCC1	FAS-TE inh 62 | FAS-TE conf 58
O=C(COC(=O)CCc1ccccc1)Nc1cc([N+](=O)[O-])ccc1F	FAS-TE inh 73 | FAS-TE conf 67
CCCCCOc1ccc(C(C)(O)C(CN2CCOCC2)c2ccccc2)cc1 (stereo unspecified)	none
O=C(O)CCCNc1c(C(=O)Nc2ccc(Cl)cc2)cc([N+](=O)[O-])cc1[N+](=O)[O-]	FAS-TE inh 74 | FAS-TE conf 81
COC1=C/C(=C/c2c(N)n3nc(CC(=O)N4CCCC4)sc3nc2=O)C=CC1=O	none
Cc1ccc(NC(=O)CSCC(=O)Nc2nnc(C)s2)cc1	none
C[C@H](CO)N1C[C@H](C)[C@@H](CN(C)Cc2ccc(Oc3ccccc3)cc2)Oc2c(NC(=O)c3ccncc3)cccc2C1=O	none
CN(C)C(=O)Nc1ccccc1	none
Cc1c(Br)c([N+](=O)[O-])nn1CC(=O)Nc1ccc(Cc2ccncc2)cc1	FAS-TE inh 68 | FAS-TE conf 64
CC1CCCCC1NC(=O)COC(=O)c1ccc2c(c1)NC(=O)CS2 (stereo unspecified)	none
O=C(Nc1ccc(F)cc1)c1nc(S(=O)(=O)Cc2ccccc2)ncc1Cl	FAS-TE inh 57, CRFR2-BP antag 56 | FAS-TE conf 58
Cc1cc(C)n(C(=O)/C(C#N)=N/Nc2cc(Cl)cc(Cl)c2)n1	FAS-TE inh 53 | FAS-TE conf inactive
COc1ccc(NC(=O)COc2nc3ccccc3nc2N2CCOCC2)c(OC)c1	none
COC(=O)C(CCSC)NC(=O)c1cn(-c2ccc(OC)cc2)c(=O)c2ccccc12 (stereo unspecified)	none
COc1ccc(-c2cc3nc4c(c(N5CCC6(CC5)OCCO6)n3n2)CCC4)cc1	FAS-TE inh 50.8 | FAS-TE conf inactive
COc1cc(C(=O)NNC(=S)NCc2ccco2)cc(OC)c1OC	none
COc1ccc2cc3cc(C(=O)N4CCCCC4C)oc3nc2c1 (stereo unspecified)	FAS-TE inh 75.4 | FAS-TE conf 62.4
COc1ccccc1N1CCN(C(=O)c2ccc(Cn3c(=S)[nH]c4cc5c(cc4c3=O)OCO5)cc2)CC1	FAS-TE inh 53 | FAS-TE conf inactive
O=C(Nc1cnn(C23CC4CC(CC(C4)C2)C3)c1)c1cnn2c(C(F)(F)F)cc(-c3ccco3)nc12	FAS-TE inh 61 | FAS-TE conf inactive
CCN(CC)c1ccc(C=Nc2ccc(C)cc2C)c(O)c1	none
COc1ccc(C(=O)C(=O)N2CCN(c3ccccc3F)CC2)cc1	none (no result: CRFR2-BP ag, H9c2 protect, FAS-TE inh, CRFR2-BP antag, PfG6PD inh)
O=[N+]([O-])c1ccc(-c2nc(Nc3cccc(O)c3)c3ccccc3n2)cc1	FAS-TE inh 56 | FAS-TE conf 54
O=C(Nc1nnc(-c2ccccc2Cl)o1)c1ccco1	none
CCc1ccc(OCCOCC(O)CN(CCO)CCO)cc1 (stereo unspecified)	none
O=[N+]([O-])c1ccc(Cl)c(S(=O)(=O)Nc2ccc(-c3ccc(N4CCCC4)nn3)cc2)c1	FAS-TE inh 67 | FAS-TE conf 27
Cc1ccc(NC(=S)N=Nc2c(O)n(C)c3ccc(S(=O)(=O)N4CCOCC4)cc23)cc1C	FAS-TE inh 73.2 | FAS-TE conf inactive
O=C(Nc1nc(-c2ccccc2)c(C(=O)c2ccccc2)s1)c1ccc(S(=O)(=O)N2CCCCC2)cc1	FAS-TE inh 86.4 | FAS-TE conf inactive
COc1cccc(C(=O)c2c(-c3ccccc3)ncc3cc(OC)c(OC)cc23)c1	none
O=C(CSc1nccn1Cc1ccccc1)NC1CCCC1	none
COC(=O)C1=C(C)NC(C)=C(C(=O)OC)C1c1ccc(OC(=O)c2oc3ccccc3c2C)c(OC)c1	FAS-TE inh 52 | FAS-TE conf inactive
CCCCC(=O)N(C)c1c(CC)nc2c(OCC(=O)N(C)C)cccn12	none (no result: CRFR2-BP ag, CRFR2-BP antag, PfG6PD inh)
CC(c1ccccc1)c1nnc(NC(=O)c2ccc3c(c2)OCO3)s1 (stereo unspecified)	none
O=C(Cc1ccccc1)NC1CCSc2ccccc21 (stereo unspecified)	none
COc1ccc(-c2cc3nc(-c4ccccc4)cc(N4CCC5(CC4)OCCO5)n3n2)cc1	FAS-TE inh 52.3 | FAS-TE conf inactive
COc1ccccc1C(=O)Nc1nc(-c2ccc(S(=O)(=O)N3CCOCC3)cc2)cs1	FAS-TE inh 52 | FAS-TE conf 23
Cc1ccc2nc(/N=C(\N)NC(=O)NC3CCCCC3)nc(C)c2c1	none
CC(=O)Nc1ccc(NC(=O)c2ccccc2S(=O)(=O)c2ccc([N+](=O)[O-])cc2)cc1	FAS-TE inh 59 | FAS-TE conf 64
C=CCNC(=O)/C(=C\c1ccc(OC)cc1)NC(=O)c1ccc([N+](=O)[O-])cc1	FAS-TE inh 76 | FAS-TE conf 83
